Experimental data from ChEMBL document CHEMBL3988442, “University of Dundee, Small-Polar-MMV Screening Library” (2021).
Hit rate of the full screen: of about 69,000 compounds, about 1,000 (1.4%) showed an effect of 50% or more. The list comes from a sample in which strong results are over-represented; it also holds similar structures and randomly drawn compounds.

System: Leishmania donovani
Test: Leishmania intramacrophage assay
Format: functional, organism-based
Parameters: scale not given: in the data most compounds retested in dose-response had high values

CC1c2ncc(Cn3cccn3)n2CCN1S(=O)(=O)C1CC1 (stereo unspecified)
Percent Effect (30.3 µM, […]): 4.524%

Cc1ccc2oc(CN3CCC(C(=O)O)(n4ccnc4)CC3)c(C)c2c1
Percent Effect (30.3 µM, […]): 21.21%

CN(C)C[C@@H]1C[C@@H]2CN(Cc3nccn3C)CC[C@@H]2N1CC1CC1
Percent Effect (30.3 µM, […]): 27%

CC(C)C(=O)N1CCN(c2ncnc3cc4c(cc23)OCCO4)CC1
Percent Effect (30.3 µM, […]): 56.87%

CCC(=O)N1CCN(c2ncnc3cc4c(cc23)OCCO4)CC1
Percent Effect (30.3 µM, […]): -95.64%

CC(=O)N1CCN(c2ncnc3cc4c(cc23)OCCO4)CC1
Percent Effect (30.3 µM, […]): 39.4%

COc1cc2cc(C(=O)N[C@@H](C)C(=O)O)n(C)c2c(OC)c1OC
Percent Effect (30 µM, 30.03 µM): 2.156%

O=C(c1cccnc1)N1CCc2onc(CN3CCCC3)c2C1
Percent Effect (30.3 µM, […]): 14.82%

Cc1nnc2n1CCN(CC(O)CN1CCC(C)CC1)C2 (stereo unspecified)
Percent Effect (30.3 µM, […]): 33.92%

CCC(CN1CCCC1)n1cncc1-c1cnn(-c2ccc(F)cc2)c1.Cl (stereo unspecified)
Percent Effect (30.3 µM, […]): 14.1%

COc1c(C)cnc(CN(C)C2CCN(C3CCOCC3)CC2)c1C
Percent Effect (30.3 µM, […]): 38.73%

COc1c(C)cnc(CN(C)C2CCCCC2)c1C
Percent Effect (30.3 µM, […]): 77.94%

COc1c(C)cnc(CN(C)C2CCOC3(CCOCC3)C2)c1C (stereo unspecified)
Percent Effect (30.3 µM, […]): 5.753%

CC(Cn1cccn1)C(=O)N1CCCN(Cc2cscn2)CC1 (stereo unspecified)
Percent Effect (30.3 µM, […]): 10.45%

O=C(c1cccs1)N1CCc2c(nc(N3CCCC3)[nH]c2=O)C1
Percent Effect (30.3 µM, […]): -25.29%

CN(C)C(=O)C1CCN(Cn2nc(-c3ccc(F)cc3)oc2=O)CC1
Percent Effect (30 µM): -5.064%

c1cnnc(N2CCCC(NCc3nc(-c4ccsc4)no3)C2)c1 (stereo unspecified)
Percent Effect (30.3 µM, […]): 12.92%

CC(NCc1ccncc1)c1ccc(N2CCN(C)CC2)c(F)c1.Cl (stereo unspecified)
Percent Effect (30.3 µM, […]): -0.6983%

CC(NCc1cnc(N2CCN(C)CC2)nc1)c1ccc(F)cc1 (stereo unspecified)
Percent Effect (30.3 µM, […]): 58.55%

CN1CCN(c2ncc(CNCCCc3cccc(F)c3)cn2)CC1
Percent Effect (30.3 µM, […]): 20.79%

Cn1ccnc1CNC1CCCOc2c1ccc1ccccc21 (stereo unspecified)
Percent Effect (30.3 µM, […]): 20.1%

c1ccc(Cn2ccnc2CNC2CCCOc3ccccc32)cc1 (stereo unspecified)
Percent Effect (30.3 µM, […]): 4.41%

Cc1cccc2c1OCCCC2NCc1nccn1Cc1ccccc1 (stereo unspecified)
Percent Effect (30.3 µM, […]): 82.89%

Cc1ccc2c(c1)OCCCC2NCc1nccn1Cc1ccccc1 (stereo unspecified)
Percent Effect (30.3 µM, […]): 50.6%

Cc1ccc2c(c1)C(NCc1nccn1Cc1ccccc1)CCCO2 (stereo unspecified)
Percent Effect (30.3 µM, […]): 23.59%

Cc1ccc2c(c1)OCCCC2NCc1nccn1CC(C)C (stereo unspecified)
Percent Effect (30.3 µM, […]): 9.865%

Cc1noc([C@@]23CCO[C@@H]2CCN(C(=O)CCC(C)C)C3)n1
Percent Effect (30.3 µM, […]): -4.868%

COCCN(CCC#N)S(=O)(=O)c1ccc(F)cc1Cl
Percent Effect (30.3 µM, […]): -7.04%

Cc1nc(CNC(=O)Cn2nc(-c3ccc(F)cc3)oc2=O)cs1
Percent Effect (30 µM, 30.03 µM): -4.773%

COc1ccc(-c2cn(CCSc3ncn[nH]3)nn2)cn1
Percent Effect (30.3 µM, […]): 35.9%

Cc1nn(C)c(C)c1CN(C(=O)c1cc(Cl)c[nH]c1=O)C(C)C
Percent Effect (30.3 µM, […]): 14.01%

Cc1ncc2c(n1)CCCC2NC(=O)c1ccc(Cn2cccn2)cc1 (stereo unspecified)
Percent Effect (30.3 µM, […]): 26.01%

Cc1nn(CC(F)F)c2c1c(C(F)F)cc(=O)n2CC(=O)O
Percent Effect (30.3 µM, […]): -4.895%

COC(=O)Cn1c(=O)cc(C(F)F)c2c(C)nn(CC(F)F)c21
Percent Effect (30.3 µM, […]): 51.48%

CCCn1nc(C)c2c(C(F)F)cc(=O)n(CC(=O)O)c21
Percent Effect (30.3 µM, […]): 18.18%

CC1(C)CN(C(CNS(C)(=O)=O)c2ccc(Cl)cc2)CCO1 (stereo unspecified)
Percent Effect (30.3 µM, […]): 30.45%

O=C(Cc1ccc(F)cc1)N1CCn2c(Cn3cncn3)cnc2C1
Percent Effect (30.3 µM, […]): 5.226%

CCc1nc2n(n1)CC(NCc1nc(-c3ccccn3)no1)CC2 (stereo unspecified)
Percent Effect (30 µM): -15.89%

Cc1noc(C)c1CC(=O)N1CCCC(Cn2ccnc2C)C1 (stereo unspecified)
Percent Effect (30.3 µM, […]): 14.7%

Cc1nccn1CC1CCCN(C(=O)Cc2ccsc2)C1 (stereo unspecified)
Percent Effect (30.3 µM, […]): 72.54%

CC(=O)N1CC(C(=O)N2CCCC(Cn3ccnc3C)C2)C1 (stereo unspecified)
Percent Effect (30.3 µM, […]): 46.71%

COc1ccc(CN2CCN(S(=O)(=O)c3cc(C(=O)O)cs3)CC2)cc1
Percent Effect (30.3 µM, […]): 15%

Cn1cc(C(=O)N2CC[C@@H]3[C@@H]2CCN3c2ccccn2)cn1
Percent Effect (30.3 µM, […]): 28.1%

CC(=O)NCCCOc1c(C)cccc1Cl
Percent Effect (30.3 µM, […]): 16.58%

Cc1ccc(C(=O)N2CCC3(CCC(=O)N(CCN(C)C)C3)CC2)nc1
Percent Effect (30.3 µM, […]): 0.8363%

CCN1CCCC1Cn1ccc2ccc(C(=O)OC)cc2c1=O (stereo unspecified)
Percent Effect (30.3 µM, […]): -29.19%

CCc1ccc2nc(NCCOCCO)cc(C)c2c1
Percent Effect (30.3 µM, […]): 19.28%

CCc1ccc2nc(NCCCN(CCO)CCO)cc(C)c2c1
Percent Effect (30.3 µM, […]): 97.87%

CCc1ccc2nc(NCC(O)CO)cc(C)c2c1 (stereo unspecified)
Percent Effect (30.3 µM, […]): 21.82%

CCc1ccc(CN2Cc3nccn3CC(Cn3cncn3)C2)o1.O=C(O)C(F)(F)F (stereo unspecified)
Percent Effect (30.3 µM, […]): 27.46%

COc1cccc(COCC(=O)N2CCC(CC(N)=O)CC2)c1
Percent Effect (30 µM, 30.03 µM): -26.96%

Cc1c(C)n(-c2ccccn2)c2nc3c(c(N)c12)CCCC3
Percent Effect (30 µM, 30.03 µM): 43.5%

Cc1c(C)n(Cc2ccccn2)c2nc3c(c(N)c12)CCCCCC3
Percent Effect (30.3 µM, […]): 8.308%

Cc1c(C)n(-c2ccccn2)c2nc3c(c(N)c12)CCCCC3
Percent Effect (30.3 µM, […]): 70.72%

CC1CN(C)c2ccccc2CN1C(=O)c1ccc[nH]1 (stereo unspecified)
Percent Effect (30 µM, 30.03 µM): 18.04%

COCCn1cnc2ccc(NC(=O)c3ccc(OC)cc3)cc2c1=O
Percent Effect (30.3 µM, […]): 23.03%

Cn1ccnc1COc1ccc(COC(=O)C2CCCO2)cc1 (stereo unspecified)
Percent Effect (30.3 µM, […]): -0.4672%

Cc1c(CC(C#N)C(=O)Nc2cccc(O)c2)cnn1C (stereo unspecified)
Percent Effect (30.3 µM, […]): -22.11%

COc1ccc(Cl)cc1NC(=O)N1CCc2nc(NC(C)=O)sc2C1
Percent Effect (30.3 µM, […]): 55.24%

COc1ccc(Cl)cc1NC(=O)CN1CCc2nc(NC(C)=O)sc2C1
Percent Effect (30.3 µM, […]): -8.893%

COC(=O)Nc1nc2c(s1)CN(C(=O)NCc1cccs1)CC2
Percent Effect (30.3 µM, […]): -0.9773%

Cn1ccnc1CN1CCCN(C(=O)c2ccc(O)nc2)CC1
Percent Effect (30 µM): 25.73%

Cc1nc2sccn2c1CN(CCCN(C)C)Cc1ccco1.O=C(O)CC(O)(CC(=O)O)C(=O)O
Percent Effect (30.3 µM, […]): 41.01%

CC[C@@]1(O)CCN(C(=O)CCc2cnn(C)c2)C[C@H]1O
Percent Effect (30.3 µM, […]): 28.56%

COc1ccc(C(C)NCCc2ccc(NC(C)=O)cc2)cc1F (stereo unspecified)
Percent Effect (30.3 µM, […]): 23.19%

COc1ccc(C(C)NCc2nnc(C)s2)cc1F (stereo unspecified)
Percent Effect (30.3 µM, […]): 13.85%

COc1ccc(C(C)NCCC(N)=O)cc1F (stereo unspecified)
Percent Effect (30.3 µM, […]): 52.68%

CCSc1cc(C(=O)NCCc2nnc(-c3ccco3)[nH]2)ccn1
Percent Effect (30.3 µM, […]): -0.0887%

CN(CCn1nc2ccccn2c1=O)CC(=O)N(C)C1CCCCC1
Percent Effect (30.3 µM, […]): 4.76%

Cc1nc(N2CCCC2)ncc1-c1cc(O)nc(N2CCCC2)n1
Percent Effect (30 µM, 30.03 µM): 15.83%

Cc1nc(N2CCCC2)ncc1-c1cc(O)nc(N2CCN(C)CC2)n1
Percent Effect (30.3 µM, […]): 59.07%

Cc1nc(N2CCCC2)ncc1-c1cc(O)nc(N2CCCCC2)n1
Percent Effect (30.3 µM, […]): -14.51%

CCCS(=O)(=O)NC(=O)c1sc(C2CCCC2)nc1C
Percent Effect (30.3 µM, […]): 11.93%

COCCNC(=O)C[C@@H]1COC[C@H]2CN(C(=O)c3cnccn3)C[C@@H]12
Percent Effect (30 µM, 30.03 µM): 9.909%

COCCNC(=O)C[C@@H]1COC[C@H]2CN(C(=O)C3CCOCC3)C[C@@H]12
Percent Effect (30.3 µM, […]): 11.97%

COCCNC(=O)C[C@@H]1COC[C@H]2CN(C(=O)COC)C[C@@H]12
Percent Effect (30.3 µM, […]): 51.2%

COC(=O)C(c1ccccc1)N(C)C(=O)c1ccnc(C)n1 (stereo unspecified)
Percent Effect (30 µM): 22.67%

Cc1ccccc1-n1ccc2nc(N3CCCC3)ncc2c1=O
Percent Effect (30.3 µM, […]): 13.99%

CS(=O)(=O)CC(=O)N(CCN1CCOCC1)Cc1ccco1
Percent Effect (30.3 µM, […]): -78.1%

CCC(=O)N1CCC2(CC1)CC(N1CCOCC1)c1cc(C)ccc12.O=C(O)C(F)(F)F (stereo unspecified)
Percent Effect (30.3 µM, […]): 12%

COCCN1CCC2(CC1)CC(NC(=O)COC)c1ccccc1O2.O=C(O)C(F)(F)F (stereo unspecified)
Percent Effect (30.3 µM, […]): 15.07%

Cc1ccc2c(c1)C1(CCNCC1)CC2N1CCOCC1 (stereo unspecified)
Percent Effect (30.3 µM, […]): 11.46%

COCCN1CCC2(CC1)CC(NC(=O)CN(C)C)c1ccccc1O2.O=C(O)C(F)(F)F.O=C(O)C(F)(F)F (stereo unspecified)
Percent Effect (30.3 µM, […]): 52.21%

Cc1ccc(CNC2CC3(CCN(CCO)CC3)c3ccccc32)s1.O=C(O)C(F)(F)F.O=C(O)C(F)(F)F (stereo unspecified)
Percent Effect (30.3 µM, […]): 81.48%

COCCN1CCC2(CC1)CC(NCc1ccc(C)s1)c1ccccc12.O=C(O)C(F)(F)F.O=C(O)C(F)(F)F (stereo unspecified)
Percent Effect (30.3 µM, […]): 59.95%

Cc1ccc2c(c1)C(N1CCOCC1)CC21CCNCC1 (stereo unspecified)
Percent Effect (30.3 µM, […]): 55.92%

COCCN1CCC2(CC1)CC(NC(=O)CC1CC1)c1ccccc1O2.O=C(O)C(F)(F)F (stereo unspecified)
Percent Effect (30.3 µM, […]): -12.69%

COCCN1CCC2(CC1)CC(NCc1cncn1C)c1ccccc12.O=C(O)C(F)(F)F.O=C(O)C(F)(F)F (stereo unspecified)
Percent Effect (30.3 µM, […]): 17.77%

Cn1cncc1CNC1CC2(CCN(CC3CC3)CC2)c2ccccc21.O=C(O)C(F)(F)F.O=C(O)C(F)(F)F (stereo unspecified)
Percent Effect (30.3 µM, […]): 22.11%

COCC(=O)NC1CC2(CCN(CCO)CC2)c2ccccc21.O=C(O)C(F)(F)F (stereo unspecified)
Percent Effect (30.3 µM, […]): 8.463%

Cc1cccc(CNC2CC3(CCN(CCO)CC3)c3ccccc32)n1.O=C(O)C(F)(F)F.O=C(O)C(F)(F)F (stereo unspecified)
Percent Effect (30.3 µM, […]): 9.361%

CCn1nccc1CNC(=O)C1CCCO1 (stereo unspecified)
Percent Effect (30.3 µM, […]): 2.08%

CNc1oc(-c2ccc(OC)c(S(=O)(=O)N3CCCC3)c2)nc1C#N
Percent Effect (30.3 µM, […]): 16.63%

CC(=O)N1CCC2(CC1)CC(NS(C)(=O)=O)c1ccccc1O2 (stereo unspecified)
Percent Effect (30.3 µM, […]): 6.966%

O=C(NCc1cccs1)c1nc2c(o1)CN(c1ncccn1)C2
Percent Effect (30.3 µM, […]): 27.75%

CCn1c(CC2CCN(C(=O)c3ccnn3C)CC2)n[nH]c1=O
Percent Effect (30.3 µM, […]): 15.21%

Cc1csc(CNC(=O)NCC(O)c2cccc(Cl)c2)n1 (stereo unspecified)
Percent Effect (30 µM, 30.03 µM): 17.1%

CCCN(C(=O)c1csnn1)C1CCCN(Cc2ccccc2)C1 (stereo unspecified)
Percent Effect (30.3 µM, […]): 11.65%

CC(=O)N1CCC2(CC1)CC(N1CCOCC1)c1ccc(C)cc12.O=C(O)C(F)(F)F (stereo unspecified)
Percent Effect (30.3 µM, […]): 29.16%

COCCN1CCC2(CC1)CC(N1CCOCC1)c1cc(C)ccc12.O=C(O)C(F)(F)F.O=C(O)C(F)(F)F (stereo unspecified)
Percent Effect (30.3 µM, […]): 13.44%

COCCN1CCC2(CC1)CC(N1CCOCC1)c1ccc(C)cc12.O=C(O)C(F)(F)F.O=C(O)C(F)(F)F (stereo unspecified)
Percent Effect (30.3 µM, […]): 56.38%
